Inconclusive results are not listed. Calls of active or inactive are those of the source. How the source made its calls: active means hit-call score of the fitted dose curve at least 0.9, where 1 is the maximum; inconclusive means response in the unintended direction; inactive means score below 0.9.

The test deals with Glucocorticoid receptor (Homo sapiens) (UniProt P04150). Put plainly: ATG_GR_TRANS: Attagene TRANS-FACTORIAL HepG2 Assay for human Glucocorticoid Receptor (GR) (AID 2282978).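 Further: activators score as hits since higher reporter transcript over DMSO is fitted.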 The settings on record: HepG2 Attagene TRANS GR reporter, mRNA transcription. The method, then: ATG_TRANS is a cell-based, multiplexed-readout assay that uses HepG2, a human liver cell line, with measurements taken at 24 hours after chemical dosing in a 24-well plate.ATG_GR_TRANS is one of 30 assay component(s) measured or calculated from the ATG_TRANS assay. It is designed to make measurements of mRNA induction, a form of inducible reporter, as detected with fluorescence intensity signals by Reverse transcription polymerase chain reaction (RT-PCR) and Capillary electrophoresis technology.Data from the assay component ATG_GR_TRANS was analyzed into 1 assay endpoint. This assay endpoint, ATG_GR_TRANS, was analyzed in the positive analysis fitting direction relative to DMSO as the negative control and baseline of activity. Using a type of inducible reporter, measures of mRNA for gain-of-signal activity can be used to understand the reporter gene at the transcription factor-level as they relate to the gene NR3C1. Furthermore, this assay endpoint can be referred to as a primary readout, because this assay has produced multiple assay endpoints where this one serves a reporter gene function. To generalize the intended target to other relatable targets, this assay endpoint is annotated to the nuclear receptor intended target family, where the subfamily is steroidal.
Chain of Glucocorticoid receptor (Homo sapiens) (P04150 whole entry, looked up): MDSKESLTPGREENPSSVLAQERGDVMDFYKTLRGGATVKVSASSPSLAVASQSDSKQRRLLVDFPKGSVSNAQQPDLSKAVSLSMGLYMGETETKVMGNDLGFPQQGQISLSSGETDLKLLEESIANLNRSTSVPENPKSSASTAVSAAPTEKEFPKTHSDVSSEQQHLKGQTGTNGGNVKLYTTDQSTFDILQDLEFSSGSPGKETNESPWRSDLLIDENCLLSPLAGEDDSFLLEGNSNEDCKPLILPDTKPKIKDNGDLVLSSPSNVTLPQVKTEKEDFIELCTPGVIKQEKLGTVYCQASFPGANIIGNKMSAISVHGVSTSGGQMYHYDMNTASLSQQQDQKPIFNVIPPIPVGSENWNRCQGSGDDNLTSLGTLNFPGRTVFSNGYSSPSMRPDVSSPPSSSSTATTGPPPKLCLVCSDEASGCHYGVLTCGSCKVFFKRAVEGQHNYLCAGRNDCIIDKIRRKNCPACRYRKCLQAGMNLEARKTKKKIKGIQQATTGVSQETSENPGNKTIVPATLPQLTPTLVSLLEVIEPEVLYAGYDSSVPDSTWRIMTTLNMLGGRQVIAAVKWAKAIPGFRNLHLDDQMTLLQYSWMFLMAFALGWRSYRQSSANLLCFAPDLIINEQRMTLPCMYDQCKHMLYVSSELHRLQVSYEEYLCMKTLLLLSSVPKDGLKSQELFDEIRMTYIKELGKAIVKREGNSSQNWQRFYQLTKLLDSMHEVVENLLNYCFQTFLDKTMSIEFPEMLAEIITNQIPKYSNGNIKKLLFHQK
Human liver HepG2 cells are transiently transfected with multiple reporter transcription units (MRTUs) in 6-well plates using FuGene 6 reagent (Roche; 3 ml FuGene/1 mg DNA). The MRTU constructs are regulated by a cis-regulating element (promoter). […] A major difference between the CIS and TRANS system is that in CIS activities of endogenous TFs are measured, whereas the TRANS assay evaluates changes in activities of exogenous, chimeric NR-Gal4 proteins. […] At the end of 24 hour incubation, total RNA was isolated using TriZol reagent (Invitrogen). The isolated RNA is then reverse-transcribed using oligo(dT) primer and Mo-MLV reverse transcriptase (Invitrogen) with DNAse I (Ambion) treatment for 30 min. The one-tenth of the produced cDNA was amplified by PCR using Taq DNA polymerase (Invitrogen) and two reporter sequence-specific primers. The PCR products were fluorescently labeled by primer extension with 6-arboxyfluorescein (6-FAM) 5'-labeled reporter sequence-specific primer (2 min at 95 C, 20 s at 68 C and 10 min at 72 C) and these products were digested with 5U of HpaI (New England Biolabs) for 2h at 37 C. The fragments were purified using Qiaquick PCR columns (Qiagen), analyzed on an ABI 3130xL genetic analyzer (Applied Biosystems) with peak positions identified by using a set of X-rhodamine (ROX)-labeled MapMarker1000 molecular weight standards (BioVentures). The raw capillary electrophoresis data was processed using Attagraph software (Attagene).
Consider `CC[N+](CC)(CC)CC`, for which the compound was called inactive.
Regarding `C=CCc1ccccc1O`, the call was inactive.
The result for `CCCCCCCCCCCCCl` reads “inactive”; that for `CCOC(=O)c1ccccc1S(=O)(=O)NC(=O)Nc1nc(Cl)cc(OC)n1`, “inactive”.
To `N#CCCC(Br)(C#N)CBr` (stereo not given) belongs “inactive”; to `CN(N=O)C(N)=O`, “inactive”.
For the compound `CCCCOC(=O)COC(=O)c1ccccc1C(=O)OCCCC`, the call was inactive.
`COc1nn(C(=O)NS(=O)(=O)c2ccccc2OC(F)(F)F)c(=O)n1C`: the compound was classed as inactive.
For the compound `CC(C)[N+](=O)[O-]`, the call was inactive.
With `Nc1nc(=S)[nH][nH]1`, the compound was classed as inactive.
To `Brc1c(Br)c(Br)c(Oc2c(Br)c(Br)c(Br)c(Br)c2Br)c(Br)c1Br` belongs “inactive”; to `CCCSP(=S)(OCC)Oc1ccc(Cl)cc1Cl` (stereo not given), “inactive”; to `CN(C1CCCCC1)C1CCCCC1`, “inactive”.
As to `CC(=O)C(F)(F)C(F)(F)F`, the result was inactive.
To `CCOP(=S)(OCC)OP(=S)(OCC)OCC` belongs “inactive”; to `Clc1cccc(Cl)c1`, “inactive”; to `Cc1ccc2nc3sc(=O)sc3nc2c1`, “inactive”.
`CCN(CCO)CCO`: the compound was called inactive.
On to `CC(c1ccccc1)(c1ccc(O)cc1)c1ccc(O)cc1`, for which the compound was called inactive.
Regarding `Cc1ccccc1OP(=O)(Oc1ccccc1)Oc1ccccc1`, the call was inactive.
To `BrCCCCBr` belongs “inactive”; to `Cc1cc(-c2cc(C)c(N)c(C)c2)cc(C)c1N`, “inactive”; to `CCC[CH2][Sn]([CH2]CCC)([CH2]CCC)[CH2]CCC`, “inactive”.
Turning to `CC(c1ccc(O)cc1)c1ccc(O)cc1`, the call was inactive.
Regarding `O=C(O)COc1cc(Cl)c(Cl)cc1Cl`, the compound was classed as inactive.
To `C[CH2][Hg][S]c1ccccc1C(=O)O` belongs “inactive”.
On to `CC(C)N(C(=O)CCl)c1ccccc1`, for which the compound was classed as inactive.
The result for `O=[N+]([O-])c1cc([As](=O)(O)O)ccc1O` reads “inactive”; that for `CCCCCCCCBr`, “inactive”.
As to `c1cc[c]([Sb]([c]2ccccc2)[c]2ccccc2)cc1`, the compound was called inactive.
Take `O=C1c2ccccc2C(=O)C1C(=O)C(c1ccccc1)c1ccc(Cl)cc1` (stereo not given): the result was inactive.
The result for `Fc1cccc(Cl)c1CCl` reads “inactive”.
To `CCCCOP(=O)(CCCC)OCCCC` belongs “inactive”; to `Oc1cccc(-c2ccccc2)c1`, “inactive”; to `CC(C)(c1ccc(O)c(-c2ccccc2)c1)c1ccc(O)c(-c2ccccc2)c1`, “inactive”.
In the case of `O=NN1CCCCCC1`, the call was inactive.
Turning to `Cc1cc(SCc2sc(-c3ccc(C(F)(F)F)c(F)c3)nc2C)ccc1OCC(=O)O`, the result was inactive.
To `CCCCCCCCCCCCCCC(Br)C(=O)O` (stereo not given) belongs “inactive”.
The result for `O=c1[nH]c(=O)n(Cl)c(=O)n1Cl` reads “inactive”.
To `O=C(Cc1ccccc1)OCCc1ccccc1` belongs “inactive”.

(Values after PubChem BioAssay (EPA / NIEHS).)
